Assay results taken from PubChem BioAssay.
Activity calls are given as the source filed them.

Tests used:
[1] = test system: Plasmodium falciparum Sir2 (PF13_0152, Sir2A); assay: pfSir2 binders on small-molecule microarrays, primary screen, biochemical, small-molecule microarray, 635 nm fluorescence (AID 1098); conditions: small-molecule microarray binding, fluorescence 635 nm; higher = more signal;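 further: score merges spot fluorescence intensity with its signal-to-noise ratio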
[2] = small-molecule microarray binders of probe aDKK1, primary screen, biochemical, biotinylated probe, 635/667 nm fluorescence (AID 1099); conditions: higher = more signal;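 further: score merges 667nm spot fluorescence with signal to noise across triplicate slides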
[3] = small-molecule microarray binders of probe aCHRDL2, primary screen, biochemical, biotinylated probe, 635/667 nm fluorescence (AID 1100); conditions: higher = more signal
[4] = splicing luciferase reporter signal modulators, primary screen, spliceosome inhibition project, cell-based, HEK293, splice +/- reporter (AID 1101); conditions: luminescence, 24 h, higher = more signal, called active from +8 up or from −8 down;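 further: HEK293 cells carrying a splicing-competent luciferase reporter gene; test concentration not given here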
[5] = molecular target: Fibroblast growth factor 10 (Homo sapiens) (UniProt O15520); assay: FGF10 binders on small-molecule microarrays, primary screen, biochemical, small-molecule microarray, 635 nm fluorescence (AID 1102); conditions: FGF10 binding, fluorescence 635 nm, higher = more signal
[6] = test system: glycogen synthase kinase-3 (GSK3A per assay name; protocol says GSK3B); assay: GSK3 binders on small-molecule microarrays, primary screen, biochemical, small-molecule microarray, 635 nm fluorescence, GSK3A (AID 1103); conditions: small-molecule microarray binding, fluorescence 635 nm; higher = more signal; further: the record names both GSK3A and GSK3B
[7] = molecular target: Epidermal growth factor receptor (Homo sapiens) (UniProt P00533); assay: EGFR binders on small-molecule microarrays, primary screen, biochemical, small-molecule microarray, 635 nm fluorescence (AID 1104); conditions: EGFR binding, higher = more signal;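 further: score merges 667 nm emission intensity with spot signal to noise over triplicate slides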
[8] = molecular target: Follistatin-related protein 3 (Homo sapiens) (UniProt O95633); assay: FSTL3 binders on small-molecule microarrays, primary screen, biochemical, small-molecule microarray, 635 nm fluorescence (AID 1105); conditions: FSTL3 binding, higher = more signal;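 further: score merges emission near 667 nm and signal to noise per printed spot across three slides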
[9] = molecular target: Dickkopf-related protein 1 (Homo sapiens) (UniProt O94907); assay: DKK1 binders on small-molecule microarrays, primary screen, biochemical, small-molecule microarray, 635 nm fluorescence scan (AID 1106); conditions: DKK1 binding, higher = more signal;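 further: score merges emission near 667 nm with signal to noise over three replicate slides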
[10] = test system: Inhibin beta A chain (activin A); assay: INHBA (activin A) binders on microarrays, primary screen, biochemical, small-molecule microarray, 635 nm fluorescence scan (AID 1107); conditions: small-molecule microarray binding, higher = more signal;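 further: mouse activin A protein probed at 4.33 µg/mL on printed slides; score merges bound-protein fluorescence near 667 nm with spot signal-to-noise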
[11] = test system: Human papillomavirus type 1a protein E7 (residues 44-93); assay: HPV1a E7 fragment binders on microarrays, primary screen, biochemical, small-molecule microarray, residues 44-93, 635 nm fluorescence (AID 1108); conditions: small-molecule microarray binding, fluorescence 635 nm; higher = more signal;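 further: E7 fragment applied at 1 µg/mL in TBST for 1 h at 4 C; score combines spot fluorescence with its signal to noise ratio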
[12] = modulators of HCV replicon luciferase signal, primary screen, HCV replication inhibitor project, Huh7 cells, luciferase reporter (AID 1109); conditions: 48 h, higher = more signal;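 further: huh7 hepatoma cells harbouring a luciferase neomycin HCV replicon reporter; luciferase luminescence as measure of HCV replicon replication; test concentration not given here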
[13] = molecular target: Left-right determination factor 2 (Homo sapiens) (UniProt O00292); assay: LEFTY2 binders on small-molecule microarrays, primary screen, biochemical, small-molecule microarray, 635 nm fluorescence scan (AID 1110); conditions: LEFTY2 binding, higher = more signal
[14] = molecular target: Calmodulin-1 (Homo sapiens) (UniProt P0DP23); assay: CALM1 binders on microarrays, EGTA buffer, profiling panel, biochemical, small-molecule microarray, Cy5-labelled CALM1 (AID 1111); conditions: Cy5-CALM1 binding fluorescence, higher = more signal;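 further: labelled calmodulin applied in Tris saline Tween buffer holding calcium plus EGTA and DTT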
[15] = molecular target: Calmodulin-1 (Homo sapiens) (UniProt P0DP23); assay: calcium-bound CALM1 binders on microarrays, profiling panel, artefact control for SMM control-protein annotation, biochemical, small-molecule microarray, Cy5-labelled CALM1, plus calcium (AID 1112); conditions: Cy5-CALM1 binding fluorescence, higher = more signal;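 further: score merges spot fluorescence with signal to noise from triplicate slides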
[16] = small-molecule microarray binders of probe aWnt5a, primary screen, biochemical, biotinylated probe, 635/667 nm fluorescence (AID 1113); conditions: higher = more signal;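 further: score merges 667 nm fluorescence intensity with signal-to-noise per printed feature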
[17] = small-molecule microarray binders of probe aShh, primary screen, biochemical, biotinylated probe, 635/667 nm fluorescence (AID 1114); conditions: higher = more signal;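 further: probe is biotin-labelled aShh protein from a stem cell growth factor screen; measures binding of labelled protein to compounds printed on the slide; score merges feature fluorescence at 667 nm with signal-to-noise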
[18] = small-molecule microarray binders of probe aNog, primary screen, biochemical, biotinylated probe, 635/667 nm fluorescence (AID 1115); conditions: higher = more signal;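 further: probe is biotinylated aNog protein used at 0.15 µg/mL for 1 h at 4 C; z-score combines 667 nm fluorescence of each spot with its signal to noise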
[19] = molecular target: Torsin-1A-interacting protein 1 (Homo sapiens) (UniProt Q5JTV8); assay: LAP1 binders from COS7 cell lysate, primary screen, small-molecule microarray, 635/667 nm fluorescence (AID 1116); conditions: COS7-hLAP1 lysate binding, 635 nm fluorescence, higher = more signal
[20] = molecular target: Alpha-bungarotoxin (Bungarus multicinctus) (UniProt P60615); assay: alpha-bungarotoxin binders on microarray, profiling panel, artefact control for SMM control protein annotation, biochemical, small-molecule microarray, Alexa647 label, 635/667 nm fluorescence (AID 1117); conditions: alpha-BTX-A647 binding fluorescence, higher = more signal
Alpha-bungarotoxin (Bungarus multicinctus), sequence (P60615 whole entry, looked up): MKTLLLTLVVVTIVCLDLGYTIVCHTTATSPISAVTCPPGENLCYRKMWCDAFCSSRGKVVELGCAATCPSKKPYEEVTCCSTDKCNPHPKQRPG

Torsin-1A-interacting protein 1 (Homo sapiens), sequence (Q5JTV8 whole entry, looked up): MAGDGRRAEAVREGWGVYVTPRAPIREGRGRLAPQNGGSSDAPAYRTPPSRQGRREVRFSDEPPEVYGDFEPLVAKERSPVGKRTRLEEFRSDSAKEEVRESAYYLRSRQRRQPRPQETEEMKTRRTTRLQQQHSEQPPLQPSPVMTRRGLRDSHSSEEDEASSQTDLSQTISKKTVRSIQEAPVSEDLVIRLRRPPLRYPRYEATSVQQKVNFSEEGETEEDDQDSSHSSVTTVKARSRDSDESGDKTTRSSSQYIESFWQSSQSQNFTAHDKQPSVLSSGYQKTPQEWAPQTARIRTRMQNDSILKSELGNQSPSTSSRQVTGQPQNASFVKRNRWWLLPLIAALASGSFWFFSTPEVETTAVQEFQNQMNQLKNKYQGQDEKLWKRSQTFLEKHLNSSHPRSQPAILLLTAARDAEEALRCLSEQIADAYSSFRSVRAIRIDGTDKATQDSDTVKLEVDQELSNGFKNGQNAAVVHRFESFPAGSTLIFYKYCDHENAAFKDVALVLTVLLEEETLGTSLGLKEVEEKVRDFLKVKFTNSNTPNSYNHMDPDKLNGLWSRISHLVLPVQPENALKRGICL
Epidermal growth factor receptor (Homo sapiens), sequence (P00533 whole entry, looked up): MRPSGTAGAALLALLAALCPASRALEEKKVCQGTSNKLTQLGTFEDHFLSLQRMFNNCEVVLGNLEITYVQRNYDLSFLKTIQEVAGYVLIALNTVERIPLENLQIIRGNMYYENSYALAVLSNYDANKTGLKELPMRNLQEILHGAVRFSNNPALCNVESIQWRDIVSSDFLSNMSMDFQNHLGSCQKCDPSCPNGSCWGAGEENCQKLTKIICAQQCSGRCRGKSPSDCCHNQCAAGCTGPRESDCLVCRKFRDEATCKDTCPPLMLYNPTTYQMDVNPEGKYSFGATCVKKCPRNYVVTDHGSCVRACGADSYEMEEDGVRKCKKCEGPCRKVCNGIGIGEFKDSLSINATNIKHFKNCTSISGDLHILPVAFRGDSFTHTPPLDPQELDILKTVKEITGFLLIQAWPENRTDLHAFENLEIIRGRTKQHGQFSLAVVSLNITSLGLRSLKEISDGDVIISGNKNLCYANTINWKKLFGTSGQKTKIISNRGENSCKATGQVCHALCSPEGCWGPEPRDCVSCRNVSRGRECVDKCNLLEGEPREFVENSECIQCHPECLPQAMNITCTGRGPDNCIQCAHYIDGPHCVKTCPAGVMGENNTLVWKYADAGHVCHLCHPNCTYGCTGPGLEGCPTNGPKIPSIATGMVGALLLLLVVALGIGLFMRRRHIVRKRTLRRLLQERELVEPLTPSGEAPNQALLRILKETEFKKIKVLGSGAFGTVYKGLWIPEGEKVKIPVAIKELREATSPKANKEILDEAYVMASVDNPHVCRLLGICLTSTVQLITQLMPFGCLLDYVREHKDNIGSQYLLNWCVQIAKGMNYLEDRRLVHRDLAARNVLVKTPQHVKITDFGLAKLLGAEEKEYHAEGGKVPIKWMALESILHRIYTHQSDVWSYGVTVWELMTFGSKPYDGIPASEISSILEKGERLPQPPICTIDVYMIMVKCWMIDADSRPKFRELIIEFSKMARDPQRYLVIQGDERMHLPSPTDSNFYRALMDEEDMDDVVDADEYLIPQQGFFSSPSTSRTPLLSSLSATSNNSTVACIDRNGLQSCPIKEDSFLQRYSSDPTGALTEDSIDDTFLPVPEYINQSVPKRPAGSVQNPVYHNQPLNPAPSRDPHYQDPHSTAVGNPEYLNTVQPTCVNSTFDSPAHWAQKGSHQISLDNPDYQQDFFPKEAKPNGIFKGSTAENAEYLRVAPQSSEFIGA
Dickkopf-related protein 1 (Homo sapiens), sequence (O94907 whole entry, looked up): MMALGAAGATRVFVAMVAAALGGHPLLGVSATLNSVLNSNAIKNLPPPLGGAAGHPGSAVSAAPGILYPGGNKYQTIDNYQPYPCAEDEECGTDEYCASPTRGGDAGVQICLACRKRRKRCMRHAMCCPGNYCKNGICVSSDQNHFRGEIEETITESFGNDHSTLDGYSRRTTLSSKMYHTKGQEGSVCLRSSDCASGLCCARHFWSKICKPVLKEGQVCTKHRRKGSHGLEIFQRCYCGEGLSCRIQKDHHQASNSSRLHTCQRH
Fibroblast growth factor 10 (Homo sapiens), sequence (O15520 whole entry, looked up): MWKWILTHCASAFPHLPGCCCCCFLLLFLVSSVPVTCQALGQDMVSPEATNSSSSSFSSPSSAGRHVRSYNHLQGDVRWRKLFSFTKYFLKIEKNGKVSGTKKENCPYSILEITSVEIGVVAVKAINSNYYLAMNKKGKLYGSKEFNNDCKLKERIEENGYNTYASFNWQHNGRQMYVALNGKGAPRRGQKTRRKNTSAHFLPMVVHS
Left-right determination factor 2 (Homo sapiens), sequence (O00292 whole entry, looked up): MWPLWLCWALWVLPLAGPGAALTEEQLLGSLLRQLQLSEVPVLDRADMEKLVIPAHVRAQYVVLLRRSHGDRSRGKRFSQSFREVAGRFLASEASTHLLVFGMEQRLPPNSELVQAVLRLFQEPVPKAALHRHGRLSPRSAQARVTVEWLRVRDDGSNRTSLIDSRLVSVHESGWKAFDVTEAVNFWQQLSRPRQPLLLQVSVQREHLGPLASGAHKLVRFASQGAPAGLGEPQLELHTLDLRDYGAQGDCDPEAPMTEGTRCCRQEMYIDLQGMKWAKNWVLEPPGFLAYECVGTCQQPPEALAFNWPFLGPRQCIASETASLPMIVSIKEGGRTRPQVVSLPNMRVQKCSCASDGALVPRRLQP
Follistatin-related protein 3 (Homo sapiens), sequence (O95633 whole entry, looked up): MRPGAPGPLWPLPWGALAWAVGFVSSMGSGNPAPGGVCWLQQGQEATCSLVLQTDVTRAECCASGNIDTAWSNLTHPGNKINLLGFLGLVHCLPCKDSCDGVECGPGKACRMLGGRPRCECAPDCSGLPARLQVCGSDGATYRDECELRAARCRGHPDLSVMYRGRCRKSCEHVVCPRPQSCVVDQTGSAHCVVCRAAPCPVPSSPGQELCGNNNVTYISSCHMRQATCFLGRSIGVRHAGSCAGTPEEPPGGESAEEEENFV

| Structure (SMILES) | composite z-score [1] | composite z-score [2] | composite z-score [3] | z-score [4] | composite z-score [5] | composite z-score [6] | composite z-score [7] | composite z-score [8] | composite z-score [9] | composite z-score [10] | composite z-score [11] | z-score [12] | composite z-score [13] | composite z-score [14] | composite z-score [15] | composite z-score [16] | composite z-score [17] | composite z-score [18] | composite z-score [19] | composite z-score [20] |
| --- | --- | --- | --- | --- | --- | --- | --- | --- | --- | --- | --- | --- | --- | --- | --- | --- | --- | --- | --- | --- |
| C[C@]1(C(=O)NCC(F)(F)F)c2ccccc2C(=O)N(Cc2cc(C(F)(F)F)cc(C(F)(F)F)c2)[C@H]1c1ccc(CO)cc1 | 0.786 | 0.338 | 0.543 | 0.272 (inactive) | -0.2 | -0.447 | -0.654 | -0.695 | -0.399 | -0.497 | 0.454 | -0.1 | -0.544 | -0.136 | 0.331 | -0.0346 | -0.0146 | 0.231 | 0.173 | 0.342 |
| Cc1ccc(S[C@]2(C(=O)NCC(C)C)CC(=O)N(C(C)C)[C@@H]2c2ccc(CO)cc2I)cc1 | 0.115 | 0.669 | 1.28 | -1.14 (inactive) | -0.679 | -1.03 | -0.941 | -0.573 | -0.7 | 0.256 | 0.297 | -0.98 | -1.62 | -1.21 | 0.0034 | -0.112 | -0.0035 | -0.131 | 0.626 | -0.659 |
| COC(=O)[C@@]1(Cc2ccc(F)cc2)[C@H]2c3cc(C(=O)N(C)C)n(Cc4cccc5ccccc45)c3C[C@H]2CN1C(=O)c1ccccc1 | 0.796 | 0.926 | 1.04 | 0.551 (inactive) | 1.13 | 0.111 | -0.953 | -0.242 | -1.02 | 0.644 | 1.12 | -1.57 | -0.856 | 0.0818 | 0.189 | 0.492 | 1.76 | 1.53 | 1.17 | -0.145 |
| C=C(C(=O)CC[C@@H](OC(=O)c1cccnc1)c1cccc(OCCO)c1)C(C)C | 1.32 | 0.28 | 0.0064 | 3.07 (inactive) | 0.959 | -0.521 | 0.111 | 0.343 | 0.109 | 0.867 | -0.501 | -2.12 | 0.415 | -0.323 | -1.4 | -0.0405 | -0.123 | -0.0784 | 0.534 | 0.316 |
| C=CC[C@H](O)c1ccc(O)c2ccccc12 | 0.623 | -0.196 | -0.0155 | -1.26 (inactive) | 1.1 | 1.01 | 1.04 | 1.42 | 1.34 | 1.21 | 0.7 | -2.04 | 0.685 | -0.536 | -1.32 | -0.0521 | 0.151 | -0.158 | 0.655 | 1.23 |
| CCCCCN1CC=CC23O[C@@H]4/C=C\CCCOC(=O)C4[C@H]2C(=O)N(CCCCCO)[C@@H]3C1=O (stereo not given in full) | 0.447 | -0.267 | 0.337 | -0.831 (inactive) | -0.566 | -0.364 | -0.779 | -0.521 | -0.833 | 0.468 | -0.735 | -0.831 | -1.08 | -0.517 | -0.97 | -0.224 | 0.0121 | -0.121 | -1.28 | -0.543 |
| CCCCCCCCCCC(O)C1C=CC2C(=O)N(C)C(=O)C2N1Nc1ccccc1 (stereo not given) | -1.02 | -0.0132 | 0.937 | 0.953 (inactive) | -1.09 | -1.09 | -1.33 | -1.54 | -1.22 | 1.17 | 0.164 | -0.28 | -2.42 | 0.194 | 1.19 | -0.252 | -0.121 | 0.101 | 0.504 | -0.868 |
| CC(C)N1C(=O)[C@@]2(Cc3ccccc31)c1ccccc1C(=O)N(Cc1ccccc1)[C@H]2c1ccc(CO)cc1 | 0.0154 | -1.02 | -1.01 | 0.144 (inactive) | 0.368 | 0.241 | -0.162 | 0.245 | 0.355 | 0.931 | 0.256 | -0.656 | 0.159 | -0.439 | -0.445 | -0.124 | -0.64 | -0.218 | 0.0896 | 0.648 |
| COc1ccc(CCNC(=O)[C@@H]2c3ccccc3C(=O)N(Cc3cc(F)cc(C(F)(F)F)c3)[C@H]2c2ccc(CO)cc2)cc1 | 0.181 | 1.89 | 0.877 | -0.267 (inactive) | 0.12 | 0.765 | 0.321 | 1.1 | 0.157 | 1.08 | 0.45 | -0.989 | 0.262 | 1.05 | 0.197 | 0.0438 | -0.314 | 1.86 | 1.59 | 0.715 |
| C=C(COC)/C(=C/C[C@@H](OC(=O)c1ccncc1)c1ccccc1OCCO)c1cnc2ccccc2c1 | 0.247 | -0.0501 | 0.0321 | 0.488 (inactive) | 1.47 | 1.29 | 1.3 | 1.59 | 0.651 | 1.61 | 1.24 | -2.8 | 1.14 | 0.528 | -0.469 | 0.067 | 0.111 | 0.361 | 1.47 | 2.96 |
| CCOC(=O)C[C@H]1[C@H](OC(=O)c2ccc(-c3ccccc3)cc2)[C@@H](NC(=O)C2CCCCC2)c2cc(OCCCO)ccc2N1C(=O)Cc1ccc(OC)cc1 | -0.186 | 0.0229 | 0.0338 | -0.772 (inactive) | 0.135 | 0.178 | 0.273 | 0.217 | 0.0901 | 0.647 | 0.612 | -1.57 | 0.4 | 1.07 | 0.881 | -0.0523 | -0.571 | -0.638 | 0.527 | 0.333 |
